# From PMC7862700, “An all-to-all approach to the identification of sequence-specific readers for epigenetic DNA modifications on cytosine”
# What was measured:
# Experiment in all cases: DAPPL (digital affinity profiling via proximity ligation, sequencing); 10 mM Tris-HCl pH 7.5, 50 mM NaCl, 1 mM DTT, 4% glycerol, room temperature, 30 min; GST-TFs on glutathione beads, 16-mer random dsDNA library, 0.1% formaldehyde crosslink after washing; high values mean tight binding
# FLI1 = biological target: T1, FLI1 (Homo sapiens, UniProt Q01543 1-452); conditions: protein: recombinant; tags: N-terminal GST; dsDNA, one strand shown
# T1 sequence: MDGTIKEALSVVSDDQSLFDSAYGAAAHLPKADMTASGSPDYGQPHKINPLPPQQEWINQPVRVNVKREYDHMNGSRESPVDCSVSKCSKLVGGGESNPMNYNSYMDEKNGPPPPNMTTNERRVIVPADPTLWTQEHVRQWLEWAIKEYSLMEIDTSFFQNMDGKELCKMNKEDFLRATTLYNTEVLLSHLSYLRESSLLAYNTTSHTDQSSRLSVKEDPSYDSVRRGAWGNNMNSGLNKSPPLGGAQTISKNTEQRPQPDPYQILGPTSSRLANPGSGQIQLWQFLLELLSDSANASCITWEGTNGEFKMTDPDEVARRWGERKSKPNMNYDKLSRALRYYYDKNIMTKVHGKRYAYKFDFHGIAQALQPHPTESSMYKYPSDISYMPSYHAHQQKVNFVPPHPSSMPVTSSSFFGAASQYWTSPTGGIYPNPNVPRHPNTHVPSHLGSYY
# In short: (§1)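 Beads coated with glutathione captured GST-fused human transcription factors that had been expressed in yeast, and the factors were then given DNA barcodes and pooled with a tag-only sample. The pools were incubated with 200 nmole of a random double-stranded 16-mer DNA library in Tris/NaCl/DTT/glycerol buffer for 30 min at room temperature, washed, crosslinked with 0.1% formaldehyde and proximity-ligated with BsaI/T4 ligase at 37 °C for 1 h. PCR amplification and Illumina NextSeq500 sequencing came last. Binding signal is each hexamer's read frequency for a factor divided by its frequency for the tag-only sample.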
# ELK1 = biological target: T2, ELK1 (Homo sapiens, UniProt P19419 1-428); conditions: protein: recombinant; tags: N-terminal GST; dsDNA, one strand shown
# T2 sequence: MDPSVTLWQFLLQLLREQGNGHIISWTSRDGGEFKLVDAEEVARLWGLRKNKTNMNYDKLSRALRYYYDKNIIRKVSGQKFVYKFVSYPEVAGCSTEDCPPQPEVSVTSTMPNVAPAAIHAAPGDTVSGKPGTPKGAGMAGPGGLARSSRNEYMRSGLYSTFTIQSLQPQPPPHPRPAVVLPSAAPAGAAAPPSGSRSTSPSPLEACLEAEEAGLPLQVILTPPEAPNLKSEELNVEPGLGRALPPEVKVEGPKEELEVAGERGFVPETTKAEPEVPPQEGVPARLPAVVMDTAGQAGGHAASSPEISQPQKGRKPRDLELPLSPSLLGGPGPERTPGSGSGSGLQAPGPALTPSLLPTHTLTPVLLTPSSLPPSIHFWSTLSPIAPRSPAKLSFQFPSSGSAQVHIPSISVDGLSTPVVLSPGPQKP
# In short: as §1
# GABPA = biological target: T3, GABPA (Homo sapiens, UniProt Q06546 1-454); conditions: protein: recombinant; tags: N-terminal GST; dsDNA, one strand shown
# T3 sequence: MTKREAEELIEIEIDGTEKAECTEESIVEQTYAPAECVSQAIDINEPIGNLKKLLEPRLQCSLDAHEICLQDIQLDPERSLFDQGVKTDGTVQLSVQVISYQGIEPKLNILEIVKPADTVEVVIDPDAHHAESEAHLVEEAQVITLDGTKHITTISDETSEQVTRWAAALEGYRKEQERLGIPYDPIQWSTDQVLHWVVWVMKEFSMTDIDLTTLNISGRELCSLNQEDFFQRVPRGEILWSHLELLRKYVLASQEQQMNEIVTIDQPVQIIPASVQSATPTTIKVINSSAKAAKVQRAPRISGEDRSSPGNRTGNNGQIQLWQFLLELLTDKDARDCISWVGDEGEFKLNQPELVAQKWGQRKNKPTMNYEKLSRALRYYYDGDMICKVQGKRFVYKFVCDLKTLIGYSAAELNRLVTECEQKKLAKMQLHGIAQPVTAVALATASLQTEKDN
# In short: as §1
# ERG = biological target: T4, ERG (Homo sapiens, UniProt P11308 1-479); conditions: protein: recombinant; tags: N-terminal GST; dsDNA, one strand shown
# T4 sequence: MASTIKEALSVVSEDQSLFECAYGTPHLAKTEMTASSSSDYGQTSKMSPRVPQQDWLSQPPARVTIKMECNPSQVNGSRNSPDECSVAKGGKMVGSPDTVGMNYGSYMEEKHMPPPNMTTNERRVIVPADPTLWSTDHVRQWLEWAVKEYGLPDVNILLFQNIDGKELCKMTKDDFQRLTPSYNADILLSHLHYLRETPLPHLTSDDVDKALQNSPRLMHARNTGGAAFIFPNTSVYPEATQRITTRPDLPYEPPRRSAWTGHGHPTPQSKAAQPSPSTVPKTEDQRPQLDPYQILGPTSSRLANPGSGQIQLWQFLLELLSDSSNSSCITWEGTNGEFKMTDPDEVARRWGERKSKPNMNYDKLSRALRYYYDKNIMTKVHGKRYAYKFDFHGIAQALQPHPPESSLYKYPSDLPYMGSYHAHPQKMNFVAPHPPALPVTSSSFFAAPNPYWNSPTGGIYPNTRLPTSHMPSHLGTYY
# In short: as §1
# ELF1 = ELF1 (Homo sapiens, UniProt P32519 1-619); conditions: protein: recombinant; tags: N-terminal GST; dsDNA, one strand shown
# Chain of ELF1 (P32519 whole entry): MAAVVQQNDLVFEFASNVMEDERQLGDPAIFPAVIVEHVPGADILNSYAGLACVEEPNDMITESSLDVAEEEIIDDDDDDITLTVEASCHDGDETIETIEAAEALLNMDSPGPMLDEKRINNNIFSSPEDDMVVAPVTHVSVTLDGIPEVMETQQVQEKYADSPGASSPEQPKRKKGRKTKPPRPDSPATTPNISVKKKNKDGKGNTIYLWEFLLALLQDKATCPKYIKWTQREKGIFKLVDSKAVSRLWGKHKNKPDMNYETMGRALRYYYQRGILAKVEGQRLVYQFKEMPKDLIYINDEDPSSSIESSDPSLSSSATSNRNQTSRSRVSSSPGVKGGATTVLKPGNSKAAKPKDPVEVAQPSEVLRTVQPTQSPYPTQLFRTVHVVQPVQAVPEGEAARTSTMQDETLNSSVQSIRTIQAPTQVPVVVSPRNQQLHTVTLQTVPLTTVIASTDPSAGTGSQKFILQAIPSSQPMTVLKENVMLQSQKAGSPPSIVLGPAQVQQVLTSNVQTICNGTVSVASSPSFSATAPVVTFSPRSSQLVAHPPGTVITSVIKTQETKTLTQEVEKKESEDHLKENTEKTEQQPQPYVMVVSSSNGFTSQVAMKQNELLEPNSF
# In short: as §1
# EHF = biological target: T5, EHF (Homo sapiens, UniProt Q9NZC4 1-300); conditions: protein: recombinant; tags: N-terminal GST; dsDNA, one strand shown
# T5 sequence: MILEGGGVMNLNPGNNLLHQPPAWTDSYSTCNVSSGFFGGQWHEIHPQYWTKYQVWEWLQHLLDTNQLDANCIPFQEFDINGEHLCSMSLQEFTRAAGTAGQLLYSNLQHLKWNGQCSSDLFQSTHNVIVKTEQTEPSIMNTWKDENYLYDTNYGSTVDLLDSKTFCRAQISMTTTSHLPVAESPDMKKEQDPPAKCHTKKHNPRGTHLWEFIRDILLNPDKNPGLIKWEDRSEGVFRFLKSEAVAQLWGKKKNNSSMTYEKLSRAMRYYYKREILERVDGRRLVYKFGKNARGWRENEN
# In short: as §1
# SPI1 = SPI1 (Homo sapiens, UniProt P17947 1-270); conditions: protein: recombinant; tags: N-terminal GST; dsDNA, one strand shown
# In short: as §1
# SPIB = SPIB (Homo sapiens, UniProt Q01892 1-262); conditions: protein: recombinant; tags: N-terminal GST; dsDNA, one strand shown
# Chain of SPIB (Q01892 whole entry): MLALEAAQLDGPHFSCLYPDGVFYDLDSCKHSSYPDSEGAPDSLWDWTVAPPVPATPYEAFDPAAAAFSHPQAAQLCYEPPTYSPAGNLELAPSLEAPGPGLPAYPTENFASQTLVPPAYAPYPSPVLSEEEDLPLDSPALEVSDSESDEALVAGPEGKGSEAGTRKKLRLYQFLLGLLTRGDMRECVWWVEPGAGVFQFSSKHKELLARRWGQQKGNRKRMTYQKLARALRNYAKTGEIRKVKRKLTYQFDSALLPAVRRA
# In short: as §1
# ELK3 = biological target: T6, ELK3 (Homo sapiens, UniProt P41970 1-407); conditions: protein: recombinant; tags: N-terminal GST; dsDNA, one strand shown
# T6 sequence: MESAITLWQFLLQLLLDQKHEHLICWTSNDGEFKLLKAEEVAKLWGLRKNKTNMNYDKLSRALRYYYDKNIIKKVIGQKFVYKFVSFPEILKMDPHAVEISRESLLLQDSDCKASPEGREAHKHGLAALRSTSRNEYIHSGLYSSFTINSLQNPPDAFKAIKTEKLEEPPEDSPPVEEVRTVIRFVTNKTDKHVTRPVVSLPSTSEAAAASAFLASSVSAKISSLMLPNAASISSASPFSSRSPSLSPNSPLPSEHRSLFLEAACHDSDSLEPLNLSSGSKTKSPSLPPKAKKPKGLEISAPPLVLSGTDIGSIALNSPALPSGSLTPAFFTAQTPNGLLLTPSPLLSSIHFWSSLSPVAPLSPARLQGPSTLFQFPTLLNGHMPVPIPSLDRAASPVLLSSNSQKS
# In short: as §1
# FEV = biological target: T7, FEV (Homo sapiens, UniProt Q99581 1-238); conditions: protein: recombinant; tags: N-terminal GST; dsDNA, one strand shown
# T7 sequence: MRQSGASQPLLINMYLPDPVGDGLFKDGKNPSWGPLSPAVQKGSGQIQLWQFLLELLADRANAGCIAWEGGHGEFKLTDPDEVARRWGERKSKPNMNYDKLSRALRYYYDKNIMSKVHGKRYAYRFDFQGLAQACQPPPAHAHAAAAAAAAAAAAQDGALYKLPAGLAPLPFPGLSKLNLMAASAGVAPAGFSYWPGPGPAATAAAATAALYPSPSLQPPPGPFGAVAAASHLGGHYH
# In short: as §1
# ETV5 = ETV5 (Homo sapiens, UniProt P41161 1-510); conditions: protein: recombinant; tags: N-terminal GST; dsDNA, one strand shown
# Chain of ETV5 (P41161 whole entry): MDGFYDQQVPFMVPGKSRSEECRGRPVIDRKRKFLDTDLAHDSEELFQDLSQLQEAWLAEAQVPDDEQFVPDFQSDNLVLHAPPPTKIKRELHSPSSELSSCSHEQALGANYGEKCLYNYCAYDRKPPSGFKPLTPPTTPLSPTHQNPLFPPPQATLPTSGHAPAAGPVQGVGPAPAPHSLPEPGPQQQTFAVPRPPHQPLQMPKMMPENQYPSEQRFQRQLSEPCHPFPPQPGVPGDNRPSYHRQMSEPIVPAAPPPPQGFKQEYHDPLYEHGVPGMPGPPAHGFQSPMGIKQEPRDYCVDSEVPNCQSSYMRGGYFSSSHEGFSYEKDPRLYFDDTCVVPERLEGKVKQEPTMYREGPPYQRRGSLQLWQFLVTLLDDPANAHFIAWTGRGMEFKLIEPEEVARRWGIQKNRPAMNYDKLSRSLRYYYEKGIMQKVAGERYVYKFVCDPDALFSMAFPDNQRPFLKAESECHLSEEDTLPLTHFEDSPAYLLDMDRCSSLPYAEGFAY
# In short: as §1
# HSF1 = HSF1 (Homo sapiens, UniProt Q00613 1-529); conditions: protein: recombinant; tags: N-terminal GST; chain copies: 3; dsDNA, one strand shown
# Chain of HSF1 (Q00613 whole entry): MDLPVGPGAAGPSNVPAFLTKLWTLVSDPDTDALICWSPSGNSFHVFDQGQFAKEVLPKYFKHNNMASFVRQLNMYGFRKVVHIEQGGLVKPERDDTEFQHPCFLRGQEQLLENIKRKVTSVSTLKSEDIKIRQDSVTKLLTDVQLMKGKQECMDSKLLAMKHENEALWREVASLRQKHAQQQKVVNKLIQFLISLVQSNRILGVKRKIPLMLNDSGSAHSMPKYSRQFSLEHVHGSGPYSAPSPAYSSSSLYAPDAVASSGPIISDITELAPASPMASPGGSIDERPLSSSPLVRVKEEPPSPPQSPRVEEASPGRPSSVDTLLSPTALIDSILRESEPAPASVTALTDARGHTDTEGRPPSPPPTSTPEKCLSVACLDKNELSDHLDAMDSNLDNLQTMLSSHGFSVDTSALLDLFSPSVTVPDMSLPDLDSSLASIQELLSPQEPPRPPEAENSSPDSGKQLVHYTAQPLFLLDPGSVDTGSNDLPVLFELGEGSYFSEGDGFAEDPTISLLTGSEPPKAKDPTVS
# In short: as §1
# SPIC = biological target: T8, SPIC (Homo sapiens, UniProt Q8N5J4 1-248); conditions: protein: recombinant; tags: N-terminal GST; dsDNA, one strand shown
# T8 sequence: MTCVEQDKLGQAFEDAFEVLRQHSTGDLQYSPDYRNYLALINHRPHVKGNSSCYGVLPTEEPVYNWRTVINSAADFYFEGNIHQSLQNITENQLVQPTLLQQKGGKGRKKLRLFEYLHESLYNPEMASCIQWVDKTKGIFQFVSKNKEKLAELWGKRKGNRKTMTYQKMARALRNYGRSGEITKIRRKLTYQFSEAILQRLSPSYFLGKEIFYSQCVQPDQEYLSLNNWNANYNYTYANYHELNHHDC
# In short: as §1
# ELF4 = ELF4 (Homo sapiens, UniProt Q99607 1-663); conditions: protein: recombinant; tags: N-terminal GST; dsDNA, one strand shown
# Chain of ELF4 (Q99607 whole entry): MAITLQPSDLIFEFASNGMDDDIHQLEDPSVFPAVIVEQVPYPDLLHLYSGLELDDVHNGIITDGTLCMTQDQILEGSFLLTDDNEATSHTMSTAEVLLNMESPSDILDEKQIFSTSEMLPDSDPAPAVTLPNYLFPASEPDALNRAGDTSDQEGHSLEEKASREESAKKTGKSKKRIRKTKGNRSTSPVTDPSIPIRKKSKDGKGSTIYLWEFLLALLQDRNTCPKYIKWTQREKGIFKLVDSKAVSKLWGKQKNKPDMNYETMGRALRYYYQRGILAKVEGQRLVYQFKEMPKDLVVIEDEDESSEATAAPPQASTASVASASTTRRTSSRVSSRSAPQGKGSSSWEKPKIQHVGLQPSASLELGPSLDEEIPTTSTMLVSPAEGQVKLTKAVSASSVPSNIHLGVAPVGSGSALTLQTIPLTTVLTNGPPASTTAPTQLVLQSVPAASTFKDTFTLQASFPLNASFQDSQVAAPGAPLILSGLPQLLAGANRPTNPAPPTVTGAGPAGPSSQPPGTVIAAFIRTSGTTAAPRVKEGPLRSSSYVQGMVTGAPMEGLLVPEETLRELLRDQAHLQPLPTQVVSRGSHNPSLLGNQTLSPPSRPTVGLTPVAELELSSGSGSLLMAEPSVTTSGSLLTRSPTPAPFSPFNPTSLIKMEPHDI
# In short: as §1
# ELK4 = biological target: T9, ELK4 (Homo sapiens, UniProt P28324-2 1-405); conditions: protein: recombinant; tags: N-terminal GST; dsDNA, one strand shown
# T9 sequence: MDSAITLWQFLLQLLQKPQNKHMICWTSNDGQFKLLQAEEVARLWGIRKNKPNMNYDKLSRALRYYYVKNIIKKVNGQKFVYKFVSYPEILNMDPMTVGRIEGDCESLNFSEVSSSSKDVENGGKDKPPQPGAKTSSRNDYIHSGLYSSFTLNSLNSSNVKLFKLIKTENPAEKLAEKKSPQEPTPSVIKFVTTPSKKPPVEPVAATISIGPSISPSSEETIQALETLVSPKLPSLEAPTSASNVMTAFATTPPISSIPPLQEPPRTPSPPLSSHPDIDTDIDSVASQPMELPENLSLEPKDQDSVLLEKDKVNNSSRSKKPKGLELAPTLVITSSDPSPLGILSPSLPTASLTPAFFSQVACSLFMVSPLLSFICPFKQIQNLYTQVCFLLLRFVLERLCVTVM
# In short: as §1
# ETV2 = biological target: T10, ETV2 (Homo sapiens, UniProt O00321 1-342); conditions: protein: recombinant; tags: N-terminal GST; dsDNA, one strand shown
# T10 sequence: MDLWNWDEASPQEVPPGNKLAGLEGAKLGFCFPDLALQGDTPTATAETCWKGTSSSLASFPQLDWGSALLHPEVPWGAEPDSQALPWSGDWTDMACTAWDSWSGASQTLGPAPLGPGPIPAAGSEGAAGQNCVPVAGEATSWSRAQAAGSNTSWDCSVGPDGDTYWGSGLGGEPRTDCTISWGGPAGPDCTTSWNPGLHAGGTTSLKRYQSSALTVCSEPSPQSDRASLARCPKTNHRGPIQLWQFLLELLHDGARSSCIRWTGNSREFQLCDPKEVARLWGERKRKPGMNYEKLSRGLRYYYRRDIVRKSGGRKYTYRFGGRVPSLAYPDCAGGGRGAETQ
# In short: as §1
# ELF3 = biological target: T11, ELF3 (Homo sapiens, UniProt P78545 1-371); conditions: protein: recombinant; tags: N-terminal GST; dsDNA, one strand shown
# T11 sequence: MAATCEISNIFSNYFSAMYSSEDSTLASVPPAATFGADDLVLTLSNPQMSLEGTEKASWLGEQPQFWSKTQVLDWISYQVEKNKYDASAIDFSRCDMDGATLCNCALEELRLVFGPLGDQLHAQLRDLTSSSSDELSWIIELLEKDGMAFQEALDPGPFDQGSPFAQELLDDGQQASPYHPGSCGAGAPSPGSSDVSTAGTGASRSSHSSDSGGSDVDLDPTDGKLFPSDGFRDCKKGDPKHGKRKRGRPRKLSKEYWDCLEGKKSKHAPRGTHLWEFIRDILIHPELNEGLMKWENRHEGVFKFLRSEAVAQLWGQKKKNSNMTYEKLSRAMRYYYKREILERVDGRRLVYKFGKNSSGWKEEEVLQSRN
# In short: as §1
# CRX = CRX (Homo sapiens, UniProt O43186 1-299); conditions: protein: recombinant; tags: N-terminal GST; dsDNA, one strand shown
# Chain of CRX (O43186 whole entry): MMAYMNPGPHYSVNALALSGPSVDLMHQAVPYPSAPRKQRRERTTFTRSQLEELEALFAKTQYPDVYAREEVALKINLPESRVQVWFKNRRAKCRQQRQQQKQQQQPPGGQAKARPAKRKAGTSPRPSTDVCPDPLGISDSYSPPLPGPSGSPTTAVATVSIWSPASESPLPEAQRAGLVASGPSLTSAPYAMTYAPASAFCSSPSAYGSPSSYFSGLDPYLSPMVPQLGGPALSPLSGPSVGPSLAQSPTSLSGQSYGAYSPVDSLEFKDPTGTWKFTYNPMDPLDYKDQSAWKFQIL
# In short: as §1
# ETV1 = ETV1 (Homo sapiens, UniProt P50549 1-477); conditions: protein: recombinant; tags: N-terminal GST; dsDNA, one strand shown
# Chain of ETV1 (P50549 whole entry): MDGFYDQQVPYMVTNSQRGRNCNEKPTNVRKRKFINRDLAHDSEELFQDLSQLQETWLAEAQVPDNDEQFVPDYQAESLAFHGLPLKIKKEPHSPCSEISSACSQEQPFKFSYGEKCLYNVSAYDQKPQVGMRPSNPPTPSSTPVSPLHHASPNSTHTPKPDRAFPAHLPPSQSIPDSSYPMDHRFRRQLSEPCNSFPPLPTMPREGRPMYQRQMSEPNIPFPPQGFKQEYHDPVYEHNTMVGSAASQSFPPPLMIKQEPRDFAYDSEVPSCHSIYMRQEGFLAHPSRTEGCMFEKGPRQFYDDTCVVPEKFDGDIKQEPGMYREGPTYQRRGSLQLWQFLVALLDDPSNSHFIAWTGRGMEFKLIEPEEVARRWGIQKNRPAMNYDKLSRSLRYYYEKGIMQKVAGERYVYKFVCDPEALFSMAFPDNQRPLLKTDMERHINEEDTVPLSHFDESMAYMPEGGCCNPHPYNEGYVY
# In short: as §1
sequence,measurement,setting,value
CCGAAT,binding signal,FLI1,"1.23 fold enrichment (6-mer frequency, TF over GST control)"
same,binding signal,ELK1,"1.1 fold enrichment (6-mer frequency, TF over GST control)"
same,binding signal,GABPA,"1.25 fold enrichment (6-mer frequency, TF over GST control)"
same,binding signal,ERG,"1.07 fold enrichment (6-mer frequency, TF over GST control)"
same,binding signal,ELF1,"1.22 fold enrichment (6-mer frequency, TF over GST control)"
same,binding signal,EHF,"1.24 fold enrichment (6-mer frequency, TF over GST control)"
same,binding signal,SPI1,"1.2 fold enrichment (6-mer frequency, TF over GST control)"
same,binding signal,SPIB,"1.22 fold enrichment (6-mer frequency, TF over GST control)"
same,binding signal,ELK3,"1.14 fold enrichment (6-mer frequency, TF over GST control)"
same,binding signal,FEV,"1.16 fold enrichment (6-mer frequency, TF over GST control)"
same,binding signal,ETV5,"1.14 fold enrichment (6-mer frequency, TF over GST control)"
same,binding signal,HSF1,"1.64 fold enrichment (6-mer frequency, TF over GST control)"
same,binding signal,SPIC,"1.29 fold enrichment (6-mer frequency, TF over GST control)"
same,binding signal,ELF4,"1.16 fold enrichment (6-mer frequency, TF over GST control)"
same,binding signal,ELK4,"1.06 fold enrichment (6-mer frequency, TF over GST control)"
same,binding signal,ETV2,"1.12 fold enrichment (6-mer frequency, TF over GST control)"
same,binding signal,ELF3,"1.16 fold enrichment (6-mer frequency, TF over GST control)"
same,binding signal,CRX,"1.33 fold enrichment (6-mer frequency, TF over GST control)"
same,binding signal,ETV1,"1.19 fold enrichment (6-mer frequency, TF over GST control)"
